In the supplement of paper PMC10849652:
Targets with a hit are over-represented here; the source holds about 8,800 in all. About 0.5% of all pairs of compound and target were hits. A number with no mark means an inactive call.

What was measured:
Test in all cases: log2 fold change, soluble protein after heating vs DMSO (PISA); higher = thermal stabilisation; K562 lysate, 10 uM; active = over 0.2 and 3.5 SD of the protein, either way, in both replicates (recomputed)
nilotinib = compound: Cc1cn(-c2cc(NC(=O)c3ccc(C)c(Nc4nccc(-c5cccnc5)n4)c3)cc(C(F)(F)F)c2)cn1 [nilotinib]
Summary of the method: (§1)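 Quantification was by TMTpro 16plex LC-MS/MS with equalised channel sums, applied to the supernatant after 21,000xg for 90 min. Samples were crude K562 extract at 1 mg/mL protein in PBS pH 7.4 with 1 mM MgCl2, treated with 10 μM compound for 30 min, heated for 3 min across 48°C-58°C, pooled and brought to 0.5% NP-40 at 4°C. Values are log-two fold changes in thermal stability relative to solvent controls, from duplicates.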

[1] = compound: Cc1nc(Nc2n[nH]c3c2CN(C(=O)N[C@H](CN(C)C)c2ccccc2)C3(C)C)c2sccc2n1
Summary of the method: as §1

dasatinib = compound: Cc1nc(Nc2ncc(C(=O)Nc3c(C)cccc3Cl)s2)cc(N2CCN(CCO)CC2)n1 [dasatinib]
Summary of the method: as §1

[2] = compound: Cc1ncc(-c2ccnc(Nc3ccc(S(C)(=O)=O)cc3)n2)n1C(C)C
Summary of the method: as §1

[3] = compound: Cn1cc(-c2ccc3c(c2)CCN3C(=O)Cc2cccc(C(F)(F)F)c2)c2c(N)ncnc21
Summary of the method: as §1

quisinostat = compound: Cn1cc(CNCC2CCN(c3ncc(C(=O)NO)cn3)CC2)c2ccccc21 [quisinostat]
Summary of the method: as §1

tipifarnib = compound: Cn1cncc1[C@@](N)(c1ccc(Cl)cc1)c1ccc2c(c1)c(-c1cccc(Cl)c1)cc(=O)n2C [tipifarnib]
Summary of the method: as §1

[4] = compound: NC(=O)Nc1cc(-c2cccc(F)c2)sc1C(=O)N[C@H]1CCCNC1
Summary of the method: as §1

[5] = compound: NC(=O)c1cnc(N[C@@H]2CCCC[C@@H]2N)nc1Nc1cccc(-n2nccn2)c1
Summary of the method: as §1

[6] = compound: NC1(c2ccc(-c3nc4ccn5c(=O)[nH]nc5c4cc3-c3ccccc3)cc2)CCC1
Summary of the method: as §1

Chain of UniProt P04181 (P04181 whole entry, looked up): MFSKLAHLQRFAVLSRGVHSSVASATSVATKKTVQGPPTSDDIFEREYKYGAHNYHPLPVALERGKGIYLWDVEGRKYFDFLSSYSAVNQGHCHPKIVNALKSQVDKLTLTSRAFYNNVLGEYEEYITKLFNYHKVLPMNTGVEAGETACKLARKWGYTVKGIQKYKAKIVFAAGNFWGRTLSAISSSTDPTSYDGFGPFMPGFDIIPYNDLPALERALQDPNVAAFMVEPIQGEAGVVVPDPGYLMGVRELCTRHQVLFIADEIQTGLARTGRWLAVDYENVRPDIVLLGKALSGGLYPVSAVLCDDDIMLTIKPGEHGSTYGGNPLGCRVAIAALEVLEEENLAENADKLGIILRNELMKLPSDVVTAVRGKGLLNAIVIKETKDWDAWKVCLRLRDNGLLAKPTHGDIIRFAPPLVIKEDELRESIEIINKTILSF
Chain of UniProt P55160 (P55160 whole entry, looked up): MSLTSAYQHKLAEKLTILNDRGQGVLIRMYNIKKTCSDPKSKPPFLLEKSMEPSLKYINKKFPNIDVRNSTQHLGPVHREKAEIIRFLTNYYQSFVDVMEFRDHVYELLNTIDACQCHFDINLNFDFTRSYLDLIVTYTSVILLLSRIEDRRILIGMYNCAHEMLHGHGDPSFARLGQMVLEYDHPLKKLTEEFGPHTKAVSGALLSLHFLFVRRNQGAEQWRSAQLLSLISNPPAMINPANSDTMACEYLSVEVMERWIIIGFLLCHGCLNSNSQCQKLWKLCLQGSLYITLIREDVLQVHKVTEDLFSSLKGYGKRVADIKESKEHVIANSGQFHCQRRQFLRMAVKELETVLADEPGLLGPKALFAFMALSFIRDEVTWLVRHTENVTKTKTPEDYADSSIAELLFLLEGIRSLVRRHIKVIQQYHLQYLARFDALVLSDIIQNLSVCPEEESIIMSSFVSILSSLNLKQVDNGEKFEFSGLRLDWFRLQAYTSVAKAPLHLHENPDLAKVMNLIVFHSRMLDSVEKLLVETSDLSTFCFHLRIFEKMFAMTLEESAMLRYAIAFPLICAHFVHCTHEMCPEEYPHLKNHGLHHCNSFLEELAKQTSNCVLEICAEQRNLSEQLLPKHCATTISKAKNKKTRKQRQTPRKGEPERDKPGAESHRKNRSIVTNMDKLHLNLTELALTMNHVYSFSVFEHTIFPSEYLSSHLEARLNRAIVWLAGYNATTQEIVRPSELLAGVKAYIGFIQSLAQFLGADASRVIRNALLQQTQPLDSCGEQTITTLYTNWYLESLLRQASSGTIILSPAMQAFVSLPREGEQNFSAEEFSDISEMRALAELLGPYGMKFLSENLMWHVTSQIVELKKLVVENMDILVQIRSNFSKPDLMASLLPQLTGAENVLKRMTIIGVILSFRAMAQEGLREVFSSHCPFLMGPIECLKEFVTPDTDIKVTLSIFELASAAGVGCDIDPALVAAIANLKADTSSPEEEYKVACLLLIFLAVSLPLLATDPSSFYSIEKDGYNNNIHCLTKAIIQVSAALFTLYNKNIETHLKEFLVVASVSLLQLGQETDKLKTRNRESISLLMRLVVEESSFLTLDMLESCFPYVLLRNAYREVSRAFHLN
Chain of UniProt P10244 (P10244 whole entry, looked up): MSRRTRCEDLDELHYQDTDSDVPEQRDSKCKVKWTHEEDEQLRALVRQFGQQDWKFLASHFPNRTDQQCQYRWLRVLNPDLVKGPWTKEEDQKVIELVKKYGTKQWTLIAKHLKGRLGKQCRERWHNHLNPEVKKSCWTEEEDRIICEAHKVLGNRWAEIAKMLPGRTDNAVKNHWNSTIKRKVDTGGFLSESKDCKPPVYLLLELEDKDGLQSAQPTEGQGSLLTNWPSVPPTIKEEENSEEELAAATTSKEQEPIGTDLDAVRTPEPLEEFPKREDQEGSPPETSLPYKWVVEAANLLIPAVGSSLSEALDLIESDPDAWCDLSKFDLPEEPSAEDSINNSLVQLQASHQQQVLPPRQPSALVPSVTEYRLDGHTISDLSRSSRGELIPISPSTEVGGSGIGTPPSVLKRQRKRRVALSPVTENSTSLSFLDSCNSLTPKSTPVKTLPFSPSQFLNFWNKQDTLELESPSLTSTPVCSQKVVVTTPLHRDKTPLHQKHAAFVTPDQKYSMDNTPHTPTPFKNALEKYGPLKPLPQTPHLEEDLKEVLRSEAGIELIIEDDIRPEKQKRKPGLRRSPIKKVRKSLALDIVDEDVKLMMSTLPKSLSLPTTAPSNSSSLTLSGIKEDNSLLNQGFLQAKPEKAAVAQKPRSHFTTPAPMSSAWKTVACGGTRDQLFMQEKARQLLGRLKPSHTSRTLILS
Chain of UniProt P53370 (P53370 whole entry, looked up): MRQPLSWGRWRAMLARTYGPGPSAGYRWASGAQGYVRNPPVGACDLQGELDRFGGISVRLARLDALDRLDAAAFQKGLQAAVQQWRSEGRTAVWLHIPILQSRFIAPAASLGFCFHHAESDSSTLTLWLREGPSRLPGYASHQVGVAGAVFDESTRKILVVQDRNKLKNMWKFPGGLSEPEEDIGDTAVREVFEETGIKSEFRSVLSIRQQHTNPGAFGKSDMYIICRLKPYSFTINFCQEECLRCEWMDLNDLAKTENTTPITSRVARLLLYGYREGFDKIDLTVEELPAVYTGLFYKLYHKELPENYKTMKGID
Chain of UniProt P13533 (P13533 whole entry, looked up): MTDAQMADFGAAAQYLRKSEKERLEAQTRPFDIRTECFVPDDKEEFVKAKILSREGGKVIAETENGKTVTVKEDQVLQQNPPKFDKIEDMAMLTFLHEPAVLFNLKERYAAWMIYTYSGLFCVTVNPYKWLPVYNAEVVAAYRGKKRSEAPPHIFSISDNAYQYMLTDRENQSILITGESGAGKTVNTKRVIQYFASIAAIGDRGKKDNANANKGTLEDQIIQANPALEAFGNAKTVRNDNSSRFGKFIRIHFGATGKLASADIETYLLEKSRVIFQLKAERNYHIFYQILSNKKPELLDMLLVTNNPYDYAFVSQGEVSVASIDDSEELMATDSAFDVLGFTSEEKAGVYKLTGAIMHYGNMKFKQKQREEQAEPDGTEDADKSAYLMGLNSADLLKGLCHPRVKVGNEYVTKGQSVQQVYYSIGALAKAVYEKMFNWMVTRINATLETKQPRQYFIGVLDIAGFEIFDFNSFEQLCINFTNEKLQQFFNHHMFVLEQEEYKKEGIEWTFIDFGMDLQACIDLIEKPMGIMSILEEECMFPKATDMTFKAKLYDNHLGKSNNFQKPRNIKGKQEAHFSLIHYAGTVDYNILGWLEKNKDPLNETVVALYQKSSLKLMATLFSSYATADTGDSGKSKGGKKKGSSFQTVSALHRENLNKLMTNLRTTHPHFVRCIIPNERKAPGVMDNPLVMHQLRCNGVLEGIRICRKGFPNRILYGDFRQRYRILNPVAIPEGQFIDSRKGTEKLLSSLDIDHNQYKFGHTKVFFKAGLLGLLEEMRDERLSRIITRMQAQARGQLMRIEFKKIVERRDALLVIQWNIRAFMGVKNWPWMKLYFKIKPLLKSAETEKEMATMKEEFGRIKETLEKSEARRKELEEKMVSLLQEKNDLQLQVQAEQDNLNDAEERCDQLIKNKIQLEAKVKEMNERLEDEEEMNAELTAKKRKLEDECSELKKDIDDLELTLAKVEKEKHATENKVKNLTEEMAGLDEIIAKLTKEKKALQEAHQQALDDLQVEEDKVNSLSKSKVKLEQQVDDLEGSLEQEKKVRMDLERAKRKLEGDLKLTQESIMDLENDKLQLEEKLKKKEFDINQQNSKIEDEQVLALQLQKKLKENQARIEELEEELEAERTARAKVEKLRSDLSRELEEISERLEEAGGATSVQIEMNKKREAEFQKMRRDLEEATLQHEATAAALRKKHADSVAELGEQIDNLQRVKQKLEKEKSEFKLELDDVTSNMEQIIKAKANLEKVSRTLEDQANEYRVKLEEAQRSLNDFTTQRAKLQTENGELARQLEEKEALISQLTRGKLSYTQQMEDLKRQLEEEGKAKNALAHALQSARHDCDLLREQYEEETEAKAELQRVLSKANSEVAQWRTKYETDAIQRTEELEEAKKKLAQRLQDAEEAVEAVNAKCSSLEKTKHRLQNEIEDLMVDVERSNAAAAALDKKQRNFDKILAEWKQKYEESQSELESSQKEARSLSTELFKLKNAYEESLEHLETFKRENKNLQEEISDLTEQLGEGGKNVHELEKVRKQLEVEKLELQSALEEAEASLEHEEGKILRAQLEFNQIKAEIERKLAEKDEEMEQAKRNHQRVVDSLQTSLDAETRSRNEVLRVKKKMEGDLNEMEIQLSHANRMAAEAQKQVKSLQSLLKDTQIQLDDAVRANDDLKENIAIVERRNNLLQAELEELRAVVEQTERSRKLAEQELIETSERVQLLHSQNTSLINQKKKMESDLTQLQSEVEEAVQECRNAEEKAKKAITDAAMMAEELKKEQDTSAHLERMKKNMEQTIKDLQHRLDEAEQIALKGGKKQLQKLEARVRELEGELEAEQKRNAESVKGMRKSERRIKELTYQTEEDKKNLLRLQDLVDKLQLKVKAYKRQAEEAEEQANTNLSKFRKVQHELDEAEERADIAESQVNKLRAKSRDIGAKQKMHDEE
Chain of UniProt Q96DH6 (Q96DH6 whole entry, looked up): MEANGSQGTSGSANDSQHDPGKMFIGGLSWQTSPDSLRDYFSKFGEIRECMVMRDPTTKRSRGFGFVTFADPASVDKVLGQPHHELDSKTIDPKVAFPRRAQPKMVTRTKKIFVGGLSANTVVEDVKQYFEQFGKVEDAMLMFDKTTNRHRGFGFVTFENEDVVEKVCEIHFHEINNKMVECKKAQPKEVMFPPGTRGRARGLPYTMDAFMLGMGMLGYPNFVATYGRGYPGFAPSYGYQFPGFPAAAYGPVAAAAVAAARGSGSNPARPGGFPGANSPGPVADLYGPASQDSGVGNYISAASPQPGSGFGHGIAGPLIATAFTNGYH
Chain of UniProt P03928 (P03928 whole entry, looked up): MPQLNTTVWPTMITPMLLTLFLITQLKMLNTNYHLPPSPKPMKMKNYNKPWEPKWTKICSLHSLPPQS
Chain of UniProt O60829 (O60829 whole entry, looked up): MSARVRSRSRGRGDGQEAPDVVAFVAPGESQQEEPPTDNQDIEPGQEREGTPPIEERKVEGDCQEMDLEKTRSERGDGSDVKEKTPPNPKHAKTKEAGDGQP

Target	log2 fold change (nilotinib)	log2 fold change [1]	log2 fold change (dasatinib)	log2 fold change [2]	log2 fold change [3]	log2 fold change (quisinostat)	log2 fold change (tipifarnib)	log2 fold change [4]	log2 fold change [5]	log2 fold change [6]
NBN (UniProt O60934)	0.004	0.013	-0.019	0.037	0.03	0.011	0.005	0.046	-0.024	-0.015
NDC1 (UniProt Q9BTX1)	-0.019	-0.006	-0.071	-0.018	0.052	-0.03	0.009	0	-0.01	-0.028
NSUN2 (UniProt Q08J23)	0.013	-0.004	-0.023	-0.005	0.022	0.007	0.027	0.024	-0.009	-0.011
NEBL isoform 2 (UniProt O76041)	-0.022	-0.001	-0.029	0.015	-0.072	0.012	-0.021	-0.017	-0.027	-0.007
OGFR (UniProt Q9NZT2)	-0.016	0.021	-0.022	-0.005	0.042	-0.004	0.04	0.02	-0.001	0.028
NPTN (UniProt Q9Y639)	-0.029	0.005	-0.06	-0.025	-0.009	-0.038	0.043	0.031	0.004	0.002
NOA1 (UniProt Q8NC60)	-0.041	-0.012	-0.05	-0.011	-0.036	-0.089	-0.027	0.059	0.04	-0.001
MRPL58 (UniProt Q14197)	-0.022	0.045	-0.008	-0.012	0.021	0.017	0.003	0.055	0.025	-0.032
MTOR (UniProt P42345)	0.007	-0.022	-0.064	0.001	0.039	-0.067	0.015	0.04	0.017	-0.033
NCKAP1L (UniProt P55160)	0.001	-0.017	-0.034	0.072	0.005	-0.034	0.032	0.055	0.017	0.023
MTA2 (UniProt O94776)	0.001	0.017	-0.019	-0.011	0.046	-0.062	-0.007	0.03	-0.002	0.001
NUP98 (UniProt P52948)	-0.041	-0.017	-0.053	-0.008	0.031	-0.049	-0.12	0.055	-0.002	0.003
PBK (UniProt Q96KB5)	-0.01	0.006	-0.035	0.017	0.017	-0.02	0.033	0.032	0.017	0.024
MSI2 (UniProt Q96DH6)	-0.089	0.011	0.01	0.009	0.049	0.023	-0.057	0.029	0.028	-0.016
OAT (UniProt P04181)	0.012	-0.038	-0.033	0.003	-0.012	-0.002	0.024	-0.01	0.019	-0.018
NCAPH (UniProt Q15003)	-0.033	0	-0.03	-0.017	-0.017	0.005	0.023	0.013	0.006	-0.017
NFKBIE (UniProt O00221)	-0.074	0.014	-0.053	0.424 (active)	0.002	-0.004	-0.112	0.025	0.061	-0.024
NELFA (UniProt Q9H3P2)	-0.018	-0.01	-0.064	-0.02	-0.009	-0.007	0.024	0.03	0.048	-0.014
MRPS31 (UniProt Q92665)	-0.005	-0.002	-0.034	0.034	0.002	-0.046	0.015	0.022	-0.026	-0.014

Target	log2 fold change (nilotinib)	log2 fold change [1]	log2 fold change (dasatinib)	log2 fold change [2]	log2 fold change [3]	log2 fold change (quisinostat)	log2 fold change (tipifarnib)	log2 fold change [4]	log2 fold change [5]	log2 fold change [6]
NMT1 (UniProt P30419)	-0.037	0.044	0.058	-0.016	-0.022	-0.065	0.001	0.007	-0.005	-0.057
NEXN (UniProt Q0ZGT2)	-0.022	-0.011	0.043	-0.051	0.027		-0.043		-0.149	-0.002
NFAT5 isoform 4 (UniProt O94916)						0.014		0.012		
NAA16 (UniProt Q6N069)	0.068	-0.139	-0.042	0.039	0.071		-0.015		0.08	
MUC5AC (UniProt P98088)	0.02	0.048		0.128			-0.593 (active)			
NADK2 (UniProt Q4G0N4)	0.022	0.002	-0.016	-0.008	-0.022	0.017	0.008	-0.032	0.029	0.03
NUDT4 isoform 2 (UniProt Q9NZJ9)	-0.004	0.012	0.13	-0.002	0.038	-0.012	-0.044	0.016	-0.042	0.043
NFIC (UniProt P08651)	-0.058	-0.162	0.014	-0.114	0.022	-0.072	0.014	0.029	0.098	0.016
PANK1 (UniProt Q8TE04)	-0.005	0.014	-0.028	-0.05	0.053	-0.039	0.079	0.062	-0.007	0.062
PAGE4 (UniProt O60829)			-0.086		-0.035	-0.097		0.036	0.04	0.004
MT-ATP8 (UniProt P03928)	0.055	0.177		0.214		0.043	0.085	0.056	-0.067	-0.084
MYBL2 (UniProt P10244)			-0.055		-0.012	-0.071		-0.021		-0.015
NUMB isoform 2 (UniProt P49757)	-0.293	-0.07	0.227	0.225	-0.127		-0.068			
NDUFAF5 (UniProt Q5TEU4)			0.02		-0.061	-0.078		0.114	-0.034	-0.042
MYLK (UniProt Q15746)	0.138	-0.197		-0.108		0.048	-0.035	-0.175	0.079	
NTMT1 (UniProt S4R338)									-0.027	
NUMB (UniProt P49757)	-0.03	-0.024	-0.072	-0.008	0.001	-0.02	0.001	-0.029	-0.026	0.003
NUDT5 (UniProt C9JYY9)	-0.049	0.02		0.228			-0.068			-0.119
NARS2 (UniProt Q96I59)	0.019	-0.027	-0.046	-0.014	0.026	-0.023	0.007	0.051	0.037	-0.037

Target	log2 fold change (nilotinib)	log2 fold change [1]	log2 fold change (dasatinib)	log2 fold change [2]	log2 fold change [3]	log2 fold change (quisinostat)	log2 fold change (tipifarnib)	log2 fold change [4]	log2 fold change [5]	log2 fold change [6]
MYH6 (UniProt P13533)						-0.007		0.082	0.092	-0.114
NSUN7 (UniProt Q8NE18)						-0.573 (active)		0.01	0.009	-0.031
NSA2 (UniProt O95478)	0.102	-0.04	-0.323	-0.08	-0.113		-0.004		0.076	-0.15
P2RY1 (UniProt P47900)			0.012		-0.027				-0.182	0.004
NPLOC4 (UniProt I3L3I1)			0.057		-0.116	-0.986 (active)		0.196		
NR2C2 isoform 2 (UniProt P49116)			-0.033		0.064	-0.054		0.04	-0.025	-0.048
MTHFD1 (UniProt V9GZ32)	-0.43	-0.802		-0.041			0.188		-0.185	
PARD3B (UniProt Q8TEW8)			0.051		-0.095					0.174
PAPOLG (UniProt Q9BWT3)	0.025	-0.025	-0.023	0.031	0.079	-0.056	0.079	-0.054		0.445
NDUFS1 isoform 2 (UniProt P28331)	0.005	-0.001	0.013	-0.021	0.009	0.112	-0.002	-0.018	0.003	0.006
MYO10 (UniProt Q9HD67)	-0.019	-0.021		0.126		0.074	-0.063	-0.051		-0.161
ORC3 (UniProt Q9UBD5)	0.038	-0.062		0.059			-0.084		-0.053	
NFATC2IP (UniProt Q8NCF5)	0.027	-0.015	0.071	-0.055	0.005	0.019	0.061	0	-0.015	0.03
NUB1 isoform 2 (UniProt Q9Y5A7)						0.205		-0.019		
NCAPG (UniProt Q9BPX3)	0.01	0.002	-0.062	0	0.007	-0.08	0	0.012	-0.004	-0.019
NUDT6 (UniProt P53370)			-0.013		0.032	0.021		-0.03		-0.058
PAK4 (UniProt O96013)	-0.015	0.71 (active)	0.141	0.264	-0.081	-0.269	-0.016	0.9 (active)	0.473	0.257
PARD3 (UniProt Q8TEW0)	-0.114	-0.109	0.021	-0.031	0.024	-0.002	0.121	0.029	0.199	0.105
